Broadly, the inhibition is the drop in the measured response relative to a control, in per cent.

In all, about 370,000 compounds went through this assay and about 4,700 (1.3%) were called active. This excerpt belongs to a sample that is enriched for actives. Values without a mark were called inactive.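 How the source made its calls: active means inhibition above the plate cutoff, the mean of all test compounds on that plate plus 3 SD (cut at about 35% in these data); inactive means the rest.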

This assay is described as follows: small molecules binding CAG repeat RNA – biochemical, fluorescence, primary screen (AID 651821).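 Further: 0% = DMSO alone and 100% = 100 µM mitoxantrone as full dye displacement; higher means more dye released from RNA so lower well fluorescence.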 The settings on record: r(CAG) RNA repeat, TO-PRO-1 dye displacement fluorescence; at 3 µM; stronger effect = higher value.
Take `COC(=O)c1ccc(CSc2nnc(NC(C)C)s2)cc1`: the inhibition was -4.56%.
Take `Clc1ccccc1CSc1nnc(-c2ccco2)c(-c2ccco2)n1`: the inhibition is 54.8% (active).
With `COc1ccc(-c2cc(-c3nnc(SCC(=O)Nc4cccc5ccccc45)n3N)[nH]n2)cc1`, the inhibition was 10.7%.
For the compound `COc1ccc(CN2C(=O)N3Cc4cc(OC)ccc4C3CS2(=O)=O)cc1` (centres undefined), the inhibition was 1.88%.
Consider `O=C(NCCOc1ccccc1F)Nc1ccc(Br)cc1`, for which the inhibition was 5.19%.
Turning to `N#Cc1ccc(OC[C@@H](O)CN2CCC(C(O)(c3ccccc3)c3ccccc3)CC2)c(F)c1`, the inhibition was -3.22%.
`O=C(/C=C/c1ccc([N+](=O)[O-])o1)NNC(=O)c1ccc(F)cc1`: the inhibition is 7.58%.
For `Cc1oc2c(F)c(F)c(F)c(F)c2c1S(=O)(=O)Nc1cccc(C(F)(F)F)c1`, the inhibition is 53.7% (active).
With `CC(Oc1cccc(Cl)c1)C(=O)Nc1ccc(S(=O)(=O)Nc2ncccn2)cc1` (centres undefined), the inhibition is 8.9%.
As for `O=S(=O)(Nc1ccc(O)c2ccccc12)c1ccc(OC(F)(F)F)cc1`, the inhibition was 39% (active).
`Cn1cc(S(=O)(=O)Nc2ccc(Cl)cc2Cl)c(=O)n(C)c1=O`: the inhibition was 1.76%.
Take `COc1ccc([C@H]2OC(=O)C[C@H]2C(=O)N2CCN(c3ccccc3F)CC2)cc1OC`: the inhibition was -0.41%.
For the compound `Cc1ccccc1OCC(=O)Nc1nnc(S(=O)(=O)N2CCCC2)s1`, the inhibition was 37.6% (active).
With `CC(C)[C@H]1COCCS(=O)(=O)N1Cc1ccccc1-c1cccc2c1sc1ccccc12`, the inhibition was 9.63%.
For the compound `O=C(OC12CCCN(C1)/C(=C/c1ccccc1)C2)c1ccco1` (centres undefined), the inhibition was 3.14%.
Take `COc1cccc(/C=C2\CC3(OC(C)=O)CCCN2C3)c1` (centres undefined): the inhibition is 0.45%.
In the case of `CC(=O)c1ccc(NC(=O)C2CC(=O)Nc3nc4ccccc4n32)cc1` (centres undefined), the inhibition was 2.8%.
Take `Cc1cc(C)c2nc(-c3ccco3)cc(C(=O)O)c2c1`: the inhibition is 67.3% (active).
For `O=C(NCCc1c[nH]c2ccccc12)OCc1cn(-c2c(F)cccc2F)nn1` the value was 0.36%; for `O=C1/C(=C/c2ccc(F)cc2)SC(=S)N1NS(=O)(=O)c1ccccc1`, 55.7% (active); for `CCc1cc(-c2nnc(SCC(=O)NC3CC3)n2C)cs1`, -0.55%.
With `Cc1c(NC(=O)c2cc(-c3ccc(Cl)s3)nc3ccccc23)c(=O)n(-c2ccccc2)n1C`, the inhibition was 7.65%.
Then `Cc1cc(F)ccc1S(=O)(=O)Nc1ncnc2scc(-c3ccc(F)cc3)c12`, with 40.3% (active).
As to `CCOc1ccc(-c2n[nH]c(=S)n2/N=C/c2cc3c(cc2[N+](=O)[O-])OCO3)cc1`, the inhibition was 4.13%.
With `O=C(Nc1ccccc1)Nc1nnc(COc2ccccc2F)s1`, the inhibition was 56.5% (active).
Take `Cc1ccc(CSCC(=O)N(C)CC(=O)Nc2cccc(F)c2)cc1`: the inhibition is -1.65%.
For `Cc1ccccc1-c1ccc2c(c1)O[C@@H](CN(C)Cc1ccc(C(=O)O)cc1)[C@@H](C)CN([C@H](C)CO)S2(=O)=O`, the inhibition is 51.3% (active).
Regarding `Cc1ccc(SC(C)C(=O)NCc2ccc(F)cc2)cc1` (centres undefined), the inhibition was -0.76%.
For `Nc1ncnc2c1ncn2[C@@H]1O[C@H](C(=O)N[C@@H](CCc2ccccc2)C(=O)N2CCCN(Cc3cccs3)CC2)[C@@H](O)[C@H]1O`, the inhibition is 1.07%.
Consider `CC1(OC(=O)C2CCCC2)C(=O)C=C2C=C(c3ccc(C#N)cc3)OC=C2C1=O` (centres undefined), for which the inhibition is 50.7% (active).
Then `Cc1ccc(CSc2nc(-c3ccccc3)c(C#N)c(=O)[nH]2)cc1`, with 84.2% (active); and `Cc1cc(C(=O)NNC(=O)c2cccc(S(=O)(=O)N3CCOCC3)c2)c2ccccc2n1`, with 0.6%.
Regarding `COC(=O)C(C)Oc1ccc2c(-c3cccc([N+](=O)[O-])c3)cc(=O)oc2c1` (centres undefined), the inhibition was 1.44%.
For `CCc1nnc(NS(=O)(=O)c2ccc(N=Cc3c(C)[nH]n(-c4ccc(C)cc4)c3=O)cc2)s1` the value was 56.7% (active); for `CCOC(=O)c1nnn(CC(=O)Nc2cccc(F)c2)c1C(=O)OCC`, -2.22%.
For the compound `Cc1ccc(-n2c(SCC(=O)Nc3ccc(S(=O)(=O)Nc4nccs4)cc3)nnc2-c2ccncc2)cc1`, the inhibition was 67.7% (active).
Then `O=C(Nc1ccc(S(=O)(=O)Nc2ncccn2)cc1)c1cncc(Br)c1`, with -0.76%; and `COc1cc(C)c(C)cc1S(=O)(=O)N1CCCc2ccccc21`, with -3.84%; and `COC(=O)[C@]12CCCCC=C1N(Cc1ccc(Cl)cc1Cl)C(=O)[C@H](CC(=O)NCc1cccc3ccccc13)C2`, with 12.9%.
For `Cc1ccc(S(=O)(=O)N2CCN(C(=O)c3ccccc3-c3nc4ccccc4s3)CC2)c(C)c1` the value was -1.03%; for `COc1ccc(Cn2cc(COC(=O)N(C)Cc3ccccc3)nn2)cc1`, -0.97%.
Then `CCSc1nsc(NC(=O)Nc2cccc(C(C)=O)c2)n1`, with 62.7% (active); and `O=C(NC(=S)Nc1ccc(S(=O)(=O)Nc2ncccn2)cc1)c1cccc(Br)c1`, with 5.78%.
`O=S1(=O)c2c(cccc2N2CCCCC2)O[C@H](COCc2ccccc2)CN1C1CC1`: the inhibition was 5.4%.
For `Cc1cc(OC(C)C(=O)Nc2ccc(S(=O)(=O)Nc3onc(C)c3C)cc2)cc(C)c1Cl` (centres undefined) the value was 75.6% (active); for `Cc1ccc(-c2nnc(SCC(=O)N/N=C/c3cccs3)n2-c2ccc(C)cc2)cc1`, 2.97%; for `C=CCCC(=O)Nc1nc(C)c(-c2csc(Nc3ccc(Cl)cc3)n2)s1`, 31.7%.
With `COc1cc(NC(=O)C2=CC(c3ccco3)=NS(=O)(=O)N2C)cc(OC)c1OC`, the inhibition was 1.85%.
As for `Cc1ccc(N=C2NC(=O)/C(=C/C=C/c3ccco3)S2)cc1C`, the inhibition is 58% (active).
Take `COc1cccc(CSc2nnc(-c3cccnc3)n2Cc2ccccc2)c1`: the inhibition was 3.2%.
As for `CC(=O)N1c2ccc(S(=O)(=O)N3CCC(C(=O)NCc4ccc(F)cc4)CC3)cc2CC1C` (centres undefined), the inhibition is 1.14%.
For `C/C(CC(=O)N1CCN(C=O)CC1)=N\NC(=O)c1ccc(Br)cc1`, the inhibition is 0.43%.
For the compound `Cc1cc(OCCCC(=O)Nc2cc(S(=O)(=O)N3CCOCC3)ccc2N2CCOCC2)ccc1Cl`, the inhibition was 2.46%.
In the case of `COC(=O)Cc1nnn2c1[C@H](C)[C@H](c1ccccc1[N+](=O)[O-])OCC2`, the inhibition is 2.71%.
Then `COCc1[nH]nc2c1C(c1ccccc1)N(c1ccccc1)C2=O` (centres undefined), with -0.7%.
For `Cc1ccc(S(=O)(=O)NNC(=O)/C=C/c2cccc(F)c2)cc1` the value was 3.74%; for `C=CCN1C(=O)N(Cc2ccccc2)c2ccccc2S1(=O)=O`, -0.57%.
For `c1ccc(CN=C2Nc3ccccc3CS2)nc1`, the inhibition is -3.75%.
On to `COC(=O)C1=C(C)N(Cc2cccc(C(F)(F)F)c2)C(=NCc2ccccc2)NC1c1ccccc1C(F)(F)F` (centres undefined), for which the inhibition was 4.41%.
Consider `Clc1ccc(-n2c(COc3ccccc3)nnc2SCc2nc3ccccc3[nH]2)cc1`, for which the inhibition is 2.7%.
Consider `COc1ccc(C(C(=O)NCc2ccccc2)n2c(=O)c(-c3ccccc3)nc3ccccc32)cc1` (centres undefined), for which the inhibition was 7.82%.
Take `Cc1cc(C)cc(OCC(=O)Nc2ccc(N3CCOCC3)cc2N2CCOCC2)c1`: the inhibition is -4.13%.
`O=C(NC(=S)N1CCc2ccccc21)c1ccco1`: the inhibition is 0.88%.
Turning to `COCCNC(=O)Nc1ccc2nc(-c3ccco3)c(-c3ccco3)nc2c1`, the inhibition was 69.7% (active).
For `CC[C@H](C)[C@H]1CNC(=O)C(=O)N1CC1CCN(CCc2ccc(OC)c(OC)c2)CC1` the value was 3.94%; for `Cc1cc(Br)cn2c(Cc3ccccc3C(F)(F)F)c(-c3ccc(C#N)cc3)nc12`, 7.42%.
Take `O=C(NC1CCCCN(Cc2ccc(Cl)cc2)C1=O)c1ccc(Br)cc1` (centres undefined): the inhibition was 2.36%.
For `NS(=O)(=O)c1ccc(N=Nc2c(O)[nH]c3ccc(Br)cc23)cc1`, the inhibition was 51.6% (active).
For `Nc1[nH]c(/C=C2/CCCCC2n2[nH]c(=O)n(-c3ccccc3)c2=O)c(Cc2ccccc2)[n+]1Cc1ccccc1` (centres undefined) the value was 8.51%.
In the case of `Cc1ccc(C(=O)C2CCN(CC(=O)NCCC(C)C)CC2)cc1`, the inhibition was -4.12%.
For `Cc1ccccc1NC(=O)COC(=O)c1ccc(Sc2ncn[nH]2)c([N+](=O)[O-])c1` the value was 6.52%.
`COc1cc(NS(=O)(=O)c2ccc(NC(=S)NC(=O)c3ccccc3)cc2)nc(OC)n1`: the inhibition was 24.5%.
Take `Cc1cc(C(=O)OCC(=O)Nc2nccs2)c2ccccc2n1`: the inhibition is 6.91%.
`COCc1c(C(=O)N/N=C(\C)c2ccncc2)nnn1-c1nonc1N`: the inhibition is -1.16%.
As for `C=CC1=CCN(S(=O)(=O)C(C)(C)C)[C@@H]1CCO`, the inhibition is 8.95%.
For `Cc1c(CC(=O)NCC(=O)NCC(=O)O)c(=O)oc2cc3oc4c(c3cc12)CCCC4`, the inhibition was 11.3%.
For the compound `CN(CCO)c1cccc2c1S(=O)(=O)N(Cc1cn(Cc3ccc(C(F)(F)F)cc3)nn1)Cc1ccccc1O2`, the inhibition is -1.07%.
Regarding `O=C(C1CCN(S(=O)(=O)c2ccc(Br)s2)CC1)N1CCN(C2CCCCC2)CC1`, the inhibition is -5.64%.
On to `Cc1nnc(SCC(=O)Nc2ccc(S(=O)(=O)Nc3ccc(Cl)nn3)cc2)s1`, for which the inhibition was 16.9%.

The values above are taken from PubChem BioAssay AID651821 (The Scripps Research Institute Molecular Screening Center, 2012).
